Data: PubChem BioAssay AID463173 (ICCB-Longwood Screening Facility, Harvard Medical School, 2010)
The whole screen tested about 52,000 compounds, of which about 4,300 (8.3%) were called active. For the sample, actives were picked, then their nearest neighbours and some compounds at random. Unmarked numbers belong to inactive results. Cut-off read from the data, not from the text of the source: active = survival mostly below about 52% (no sharp cut-off); inactive = mostly above about 56%.

Tested on: DeltatarO mutant
Assay: growth inhibition of S. aureus wild type versus tarO mutant, primary screen, teichoic acid synthesis inhibitors, RN4220, OD600 (AID 463173)
Conditions: OD600, 18 h, active compounds read low, screened at 18.75 µg/mL (by protocol)

SMILES	survival
Cc1ccc(C(=O)Nc2ccc3oc(-c4ccc(C(C)(C)C)cc4)nc3c2)cc1	70%
COc1ccccc1OCC(=O)NCC1(N(C)C)CCCCC1	91%
COc1ccc(C)cc1-n1nnc(C(=O)Nc2cccc(SC)c2)c1C	86%
Cc1ccc2nc(N(Cc3cccnc3)C(=O)CCS(=O)(=O)c3ccccc3)sc2c1	67%
COc1cccc(-n2nnc(-c3nc(-c4ccccc4F)no3)c2C)c1	84%
O=C(COc1ccccc1)N(Cc1cccnc1)c1nc2c(F)cc(F)cc2s1	84%
O=c1c2cn[nH]c2nc(SCc2cccc(Br)c2)n1-c1ccc(Cl)cc1	122%
CCc1nn(C(C)C(=O)N2CCN(c3ccccc3)CC2)c(=O)c2cc3occc3n12 (stereo not drawn)	82%
O=S(=O)(NCCc1csc2nc(-c3ccccc3)nn12)c1ccc(Cl)s1	86%
O=C(Nc1cccc(Cl)c1)c1ccc2c(c1)CCN2S(=O)(=O)c1ccccc1	41% (active)
CCOc1ccc(Cc2nc(C)c(CC(N)=O)c(=O)[nH]2)cc1	71%
Cc1nnc(N(C)C(=O)Cc2ccc3c(c2)OCO3)s1	73%
Cc1ccc(CNC(=O)c2ccc(CSCc3c(F)cccc3Cl)o2)cc1	90%
Cc1ccc2nc(-c3cccs3)c(Nc3c(C)cccc3C)n2c1	35% (active)
O=C(CSc1nc(O)cc(=O)[nH]1)Nc1ccccc1	82%
CN(C)CCNC(=O)Cn1nc(N2CCN(c3ccccc3)CC2)ccc1=O	86%
COc1ccc(CNC(=O)c2ccc3c(c2)N(C)C(=O)C2CCCCN32)cc1OC (stereo not drawn)	75%
COc1ccc(C2=NN(CC(=O)NCCCN(C)c3ccccc3)C(=O)CC2)cc1	116%
CCc1nnc(NC(=O)c2nc(SCc3ccccc3C)ncc2Cl)s1	96%
CCc1ccc2oc(-c3ccc(C)c(NC(=O)c4ccc(C#N)cc4F)c3)nc2c1	74%
CCN(c1ccccc1)S(=O)(=O)c1ccc(NC(=O)c2cc(=O)c3ccc(C)c(C)c3o2)cc1	64%
Cc1cc(C)cc(NC(=O)Cc2noc3ccccc23)c1	54% (active)
CCC1CCCCN1C(=O)Cn1c(=O)n(CC2CCC(C(=O)NC)CC2)c(=O)c2sccc21 (stereo not drawn)	102%
CCOC(=O)c1c(-c2ccccc2)oc2ccc(OCc3ccc(C)cc3)cc12	30% (active)

SMILES	survival
COc1ccc(NC(=O)CCCSc2nc(-c3ccco3)cc(C(F)(F)F)n2)c(OC)c1	16% (active)
Cc1ccc(CNC(=O)c2c[nH]n3c(=O)c(Cc4ccc(Cl)cc4)c(C)nc23)cc1	-12% (active)
COc1cc(C(CC(=O)Nc2ccc(Br)cn2)N2Cc3ccccc3C2=O)cc(OC)c1OC (stereo not drawn)	78%
CCc1ccc(-n2nc(C)c3c(C(=O)Nc4cccc(C(F)(F)F)c4)cc(C)nc32)cc1	20% (active)
CC(=O)c1cccc(NC(=O)c2cc(-c3ccc(Cl)s3)nc3ccccc23)c1	77%
COc1ccc(N2CCN(C(=O)c3cc4c(=O)oc5ccc(C)cc5c4s3)CC2)cc1	111%
Cc1cccc(-n2ncc3c(N4CCN(CCO)CC4)ncnc32)c1	83%
CCC(Cc1ccccc1)NC(=O)c1csc2c1CCCCC2 (stereo not drawn)	125%
CCC(Sc1nc2nccnc2c(=O)n1Cc1ccc(Cl)cc1)C(=O)NC1CCCCC1 (stereo not drawn)	19% (active)
Cc1c(Cl)cccc1-n1ncc(C(=O)Nc2ccc3c(c2)OCCO3)c1C1CCN(C(=O)OC(C)(C)C)CC1	102%
CCC(Nc1ccc(-c2nc(-c3cccnc3)no2)cc1[N+](=O)[O-])c1ccccc1 (stereo not drawn)	64%
CCSc1nc2ccccc2c(OCc2ccccc2Cl)c1C(=O)OC	64%
CCOc1ccccc1-c1noc(CCCC(=O)Nc2cccc(C(F)(F)F)c2)n1	61%
COc1cccc(N2CC(NC(=O)COc3ccc4ccccc4c3)CC2=O)c1 (stereo not drawn)	107%
Cc1ccc(NC(=O)CSc2nnc(-c3ccc([N+](=O)[O-])cc3)o2)c(C)c1	73%
Cc1ccc(C)c2sc(N3CCN(C(=O)c4ccco4)CC3)nc12	134%
O=C(Nc1ccc(S(=O)(=O)N2CCCCC2c2cccnc2)cc1)c1ccc(Br)cc1 (stereo not drawn)	92%
COc1ccccc1CNC(=O)CSc1nc2nc(C)c(Cc3ccccc3Cl)c(C)n2n1	46% (active)
Cc1ccc(S(=O)(=O)NCCc2nnc3ccc(SCc4ccccc4F)nn23)cc1	76%
CC1=CC(C)C(/C=N/N=C(N)N)C(C)C1 (stereo not drawn)	71%
Cc1c(NC(=O)c2sc3ccccc3c2Cl)cccc1-c1nc2ccccc2o1	53%
Cc1ccc(Cl)cc1NC(=O)CCC(=O)NCc1ccco1	74%
COc1cccc(CNC(=O)CCc2c(C)nc3c(c(C)nn3-c3ccc(C)c(C)c3)c2C)c1	67%
CCOc1ccc(CCNC(=O)c2ccc3c(c2)c(C)c(C)n3Cc2ccccc2)cc1OCC	83%

SMILES	survival
Cc1ccc(C)c(NC(=O)Cn2c(=O)n(Cc3ccco3)c(=O)c3ccc(C(=O)NC4CCCC4)cc32)c1	95%
COc1ccc(CC(NC(C)=O)C(=O)NC2CCN(c3nc(OC)nc(OC)n3)CC2)cc1 (stereo not drawn)	88%
Cc1cc(S(=O)(=O)n2ccnc2C(C)C)cc([N+](=O)[O-])c1C	57%
COc1ccc(C(CC(=O)Nc2cc(Cl)c(OC)cc2OC)N2Cc3ccccc3C2=O)cc1 (stereo not drawn)	0% (active)
OC1(C#CCN2CCCCCC2)CCCCC1	93%
CCOC(=O)c1ccc(NC(=O)c2c(-c3c(F)cccc3Cl)noc2C)cc1	59%
Cc1cc(C)n(-c2nc3cc(Cl)ccc3nc2N2CCN(c3cccc(C)c3C)CC2)n1	-6% (active)
COC(=O)c1c(NC(=O)c2nc(SC)ncc2Cl)sc2c1CCCC2	85%
CN1C(=O)c2ccccc2Sc2ccc(NC(=O)NCc3cccc(Cl)c3)cc21	78%
CC1CCN(c2oc(-c3ccc(COc4ccc(Cl)cc4)o3)nc2C#N)CC1	81%
Cc1ccc2nc(-c3cc(NC(=O)COc4ccc(C)c(C)c4)ccc3Cl)oc2c1	30% (active)
Cc1ccc(NC(=O)C(=O)NCC(c2cccnc2)N2CCc3ccccc32)cc1Cl (stereo not drawn)	97%
Cc1cc(C)c(NC(=O)CN2C(=O)c3cccnc3Sc3ccccc32)c(C)c1	83%
Cc1cccc(NC(=O)c2sc3nc4n(c(=O)c3c2C)N=C(c2ccc(F)cc2)CS4)c1C	99%
Cc1ccc(C)c(S(=O)(=O)Nc2ccc3c(c2)CCCN3C(=O)c2cccs2)c1	47% (active)
CC(=O)N1CCOc2cc(S(=O)(=O)NCc3ccccc3Cl)c(Cl)cc21	76%
COC(=O)c1ccccc1NC(=O)[C@H]1O[C@@H]2OC(C)(C)O[C@@H]2[C@H]2OC(C)(C)O[C@H]21	95%
Cc1ccc(NC(=O)Nc2csc3c2CCCC3)c(C)c1	63%
Cc1ccc(N2CC(NC(=O)c3ccc(S(=O)(=O)N4CCCC4)cc3)CC2=O)cc1C (stereo not drawn)	83%
Cc1ccc(-n2nc(C(=O)N3CCN(c4ccccc4F)CC3)c3c4ccccc4n(C)c3c2=O)cc1	88%
CCc1ccc2nc(N(Cc3cccnc3)C(C)=O)sc2c1	91%
CCc1c(C)nc2cc(-c3cc(OC)cc(OC)c3)nn2c1NCCCN(CC)CC	113%
Cc1ccc2oc(-c3cc(NC(=O)c4cccs4)cc(C)c3O)nc2c1	138%
CCc1ccc(OCC(=O)Nc2ccc3oc(-c4ccc(OC)cc4)nc3c2)cc1	62%

SMILES	survival
Cc1cccc2sc(N3CCN(C(=O)CS(=O)(=O)c4ccc(F)cc4)CC3)nc12	102%
COc1ccc(-c2coc3c2c(C)cc2oc(=O)cc(C)c23)cc1	82%
CCc1c(CN2CCN(c3ccc(F)cc3)CC2)csc1C	38% (active)
CCOc1ccc(-c2nonc2NC(=O)c2oc3cc(C)c(C)cc3c2C)cc1OCC	43% (active)
CCOc1ccc(CNC(=O)Nc2ccc3c(c2)N(C)C(=O)c2ccccc2S3)cc1	75%
COc1nc(N2CCCCCC2)nc(N2CCCCCC2)n1	66%
Cc1ncc(CO)c2c1Oc1nc(-c3ccccc3)nc(SCC(=O)N3CCCCC3)c1C2	85%
CCOC(=O)c1cnc2c(OC)cccc2c1Nc1cccc(O)c1	61%
CSc1ncc(C(=O)N2CCN(c3cccc(Cl)c3)CC2)c(C)n1	0% (active)
COC(=O)c1c(NC(=O)COc2ccc(OC)cc2)sc2c1CCC(C)C2 (stereo not drawn)	66%
Cc1ccccc1NC(=O)CCNC(=O)Cn1ccc2ccccc2c1=O	70%
COc1ccccc1C(=O)Nc1nnc(S(=O)(=O)N2CCCCC2)s1	69%
CCc1ccccc1NS(=O)(=O)c1cc(Br)cc2c1N(C(=O)C1CC1)CC2	52% (active)
CSc1ccc(CNC(=O)CCn2c(=O)c3cccn3c3ccc(F)cc32)cc1	59%
CN(C)c1ccc(CNS(=O)(=O)c2ccc3[nH]c4c(c3c2)CCCCC4)cc1	84%
O=C(Nc1cccc(OC(=O)c2ccco2)c1)c1ccccc1	58%
COc1ccc(N2CCN(C(=O)C3CCN(S(=O)(=O)c4cn(C)cn4)CC3)CC2)cc1	69%
CCN1CCSc2ccc(C(=O)NCc3cccc(Br)c3)cc21	46% (active)
COc1ccc(C(=O)Nc2nnc(S(=O)(=O)N3CCOCC3)s2)cc1	99%
COc1cc(C(=O)N2CCN(CCc3ccccn3)CC2)cc(OC)c1OC	66%
Nc1nc(N)c(S(=O)(=O)c2ccccc2)c(Nc2ccccc2)n1	69%
